# NPC1 prom act = qHTS Assay for NPC1 Promoter Activators. Huh7 NPC1 promoter luciferase reporter, 24 h. Potency, µM (doses to about 9.22 µM), for the others: at the top dose activation, usual class: activators. actives 2.4% (n = 320,000). AID 485313, 2010; further: % of control where 0% means no effect; nearly all actives have a fitted effect of over 60% in size
#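 Luminescence read-out of NPC1 promoter-driven luciferase in stably transfected Huh7 cells; compounds delivered in DMSO and left 24 h at 37C, 5% CO2, qHTS titration format.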
# Luc counter = Counterscreen for Luciferase (Kinase-Glo TM) Inhibition | actives 0.28% (n = 200,000) | Luciferin 4-monooxygenase (Photuris pensylvanica), Q27757 | Kinase-Glo luciferase, ATP luminescence, 8 min | Potency, µM (titrated, usually from 38.3 µM), for inactives: top-dose activity change, negative = inhibition, hits mostly inhibitors; further: on the % scale 0 is the no-effect control and ±100 the full control effect; nearly all actives have a fitted effect of over 60% in size
#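 Compounds were added to a substrate mix at pH 7.2 (50 mM imidazole, 10 uM ATP, within the enzyme's linear range), followed by Kinase-Glo detection reagent; luminescence was measured after 8 minutes at ambient temperature.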
# Rab9 promoter act = qHTS Assay for Rab9 Promoter Activators | Huh7 Rab9 promoter-luciferase reporter, luminescence, 24 h | Potency, µM (top dose mostly 9.22 µM), for inactives: top-dose activation, negative = inhibition, usual class: activators | actives 2.8% (n = 320,000); further: % of control where 0% means no effect; nearly all actives have a fitted effect of over 60% in size
#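 Luminescence read-out: Huh7 cells stably expressing Rab9-luciferase, treated 24 h with compound at 37 °C, then lysed with luciferase reagent for 10 min at ambient before reading.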
# ELG1 genotoxic = qHTS screen for small molecules that induce genotoxicity in human embryonic kidney (HEK293T) cells expressing luciferase-tagged ELG1 | HEK293T ELG1-luciferase reporter, luminescence, 16 h | Potency, µM (doses to about 46 µM), for the others: top-dose activity change, positive = activation, hits mostly activators | actives 1.3% (n = 330,000) | AID 504466, 2011; further: % of control where 0% means no effect; nearly all actives have a fitted effect of over 60% in size
#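 Luminescence read-out: rising ELG1-luciferase signal, reflecting elevated ELG1 protein under genetic stress, flags genotoxic compounds. Cells were treated for 16 hr at 37 °C before ONE-Glo detection.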
# FLuc counter = qHTS profiling assay for firefly luciferase inhibitor/activator using purifed enzyme and Km concentrations of substrates (counterscreen for miR-21 project); Luciferin 4-monooxygenase (Photinus pyralis), P08659; purified FLuc, Km substrates, luminescence inhibition; Potency, µM (highest dose often 57.5 µM), for the others: at the highest dose activity change, negative = inhibition, usual class: inhibitors; actives 6.9% (n = 360,000);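 further: plate controls were vehicle for no effect and reference inhibitor for full effect; nearly all actives have a fitted effect of over 55% in size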
# Target sequence (P08659 whole entry, looked up): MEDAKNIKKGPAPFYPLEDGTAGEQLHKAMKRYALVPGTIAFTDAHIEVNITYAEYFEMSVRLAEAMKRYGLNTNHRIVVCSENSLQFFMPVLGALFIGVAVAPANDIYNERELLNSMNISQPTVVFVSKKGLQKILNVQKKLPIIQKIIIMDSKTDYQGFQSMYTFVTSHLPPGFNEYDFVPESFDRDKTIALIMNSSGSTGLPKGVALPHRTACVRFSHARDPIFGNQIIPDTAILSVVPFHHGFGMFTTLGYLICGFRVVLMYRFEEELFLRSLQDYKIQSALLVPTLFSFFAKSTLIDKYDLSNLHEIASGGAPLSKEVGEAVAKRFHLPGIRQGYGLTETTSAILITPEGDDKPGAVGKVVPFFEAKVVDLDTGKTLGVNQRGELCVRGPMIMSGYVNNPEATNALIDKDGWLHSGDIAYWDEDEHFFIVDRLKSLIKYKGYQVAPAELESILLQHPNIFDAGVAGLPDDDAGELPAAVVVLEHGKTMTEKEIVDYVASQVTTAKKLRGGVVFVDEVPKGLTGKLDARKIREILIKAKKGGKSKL
#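 Biochemical qHTS of compounds, final roughly 60 µM downward over six points, against 10 nM purified firefly luciferase using Km concentrations of substrates (10 uM D-luciferin, 10 uM ATP) in Tris acetate pH 7.5 buffer; luminescence output.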
# SMN2 splice enh = qHTS Assay for Enhancers of SMN2 Splice Variant Expression; Potency, µM (top dose mostly 46.1 µM), without a hit: at the top dose activity change, positive = activation, hits mostly activators; HEK293 SMN2-luciferase splicing reporter, luminescence, 30-36 h; actives 2.8% (n = 210,000); AID 1458, 2008; further: % of control where 0% means no effect; nearly all actives have a fitted effect of over 55% in size
#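 qHTS luciferase splicing reporter: luminescence rises when SMN2 exon 7 is included in transfected HEK293 cells. Compound exposure lasted 30-36 h at 37C, with 4.5 mM final sodium butyrate as control, followed by a ONE-Glo read.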
# * = called active by the depositor; u = inconclusive; x = no result given; [ ] = dose if it differs, or a comment. The list is not random: actives were taken first. Their share in the collection is about 7.4%. The call rests on the fitted dose curve; in most records, active means well fitted curve in the direction sought with a large enough effect; inconclusive means small, poorly fitted or top-dose-only effect, or another doubt; inactive means no such curve, though single readings can be large; an effect the other way counts as inactive or inconclusive. Potency means the concentration at half of the fitted maximal effect.
SMILES,NPC1 prom act,Luc counter,Rab9 promoter act,ELG1 genotoxic,FLuc counter,SMN2 splice enh
CN(C(=O)Nc1cnc2ccccc2c1)c1ccccc1,u,2%,2.8µM*,u,u,u
Cn1c(NC(=O)c2ccc(F)cc2)nc2ccccc21,3.5µM*,x,4µM*,u,3µM*,x
Cc1ccc(C(=O)Nc2ccc3c(c2)OCCO3)c(C)c1,0.089µM*,x,0.089µM*,u,0.3µM*,x
CCc1ccc(OCC(=O)O/N=C(\N)c2ccncc2)cc1,15%,x,14%,u,u,x
Cc1ccc2nc(N/C(=N/S(=O)(=O)c3ccc(F)cc3)c3ccccc3)sc2c1,13%,4%,u,15%,8.5µM*,u
CCC(C)[C@H]1CN=C(N)N1CCc1cc(C(F)(F)F)cc(C(F)(F)F)c1 (stereo partly drawn),-8%,x,-11%,-8%,3%,x
COc1ccc(C(C)(C)C)cc1NC(=O)COC(=O)CN1C(=O)NC2(CCCCC2C)C1=O (stereo not drawn),x,x,x,0%,x,x
CCN(CC)C(=O)COc1ccc2c(-c3ccccc3)cc(=O)oc2c1,-5%,x,-3%,0%,-7%,x
O=C(NC1CC1)c1cccc(NC(=O)c2cnn(-c3ccccc3)n2)c1,x,x,x,-4%,x,x
CSc1ccccc1-c1nnc(-c2ccc(Cl)c(Cl)c2)o1,u,-3%,u,u,7.6µM*,12%
CSc1nsc(N/N=C/c2ccccc2)c1C#N,28%,12%,23%,-12%,u,29%
CC(=O)Nc1cccc(-c2nc3ccccc3[nH]2)c1,6%,-29%,23%,4%,u,-34%
CCN(CC)S(=O)(=O)c1cc(NC(=O)c2cc([N+](=O)[O-])ccc2N2CCOCC2)ccc1C,-2%,x,-1%,-11%,1%,x
CCN(CC)C(=O)CSc1nnc2sc3ccccc3n12,-2%,0%,-3%,1%,1%,3%
NC(=O)c1ccccc1N/C=C/C(=O)c1ccc(F)cc1,0.71µM*,7.9µM*,1µM*,u,0.76µM*,18µM*
CCC(Sc1nc(C)cc(C)n1)C(=O)Nc1nccs1 (stereo not drawn),-14%,x,-2%,-14%,-6%,x
COCCCNC(=O)/C=C/c1ccc(Cl)cc1,17%,-5%,18%,12%,u,7%
O=C(COc1ccc(F)cc1)Nc1nc2c(s1)CCCC2,u,x,u,u,27µM*,x
CCCCCn1nc(C(=O)N2CCc3ccccc32)c2ccccc2c1=O,-4%,x,-6%,-1%,0%,x
COc1ccc(-c2[nH]ncc2/C=N\NC(=O)c2ccc(C(C)(C)C)cc2)cc1OC,1%,-5%,4%,3%,1.3µM*,u
O=C(Nc1cccc(-c2cn3cccnc3n2)c1)c1cc(Br)ccc1Cl,x,x,x,x,-4%,x
O=C(Nc1ccc2[nH]ncc2c1)c1ccccc1,2.8µM*,x,3.2µM*,u,13µM*,x
COc1cccc(C(=O)Nc2ccc(F)c(F)c2F)c1,u,-7%,u,u,17µM*,u
CCc1ccccc1OCC(=O)NC1CCCC1,-1%,-2%,-3%,4%,-2%,27%
C1CCCC1,x,x,x,x,x,-2%
SMILES,NPC1 prom act,Luc counter,Rab9 promoter act,ELG1 genotoxic,FLuc counter,SMN2 splice enh
COc1ccc(C(=O)Nc2cnc(NC(=O)c3cccs3)cc2C)cc1,u,x,u,u,17µM*,x
Cc1cc(C)cc(NC(=O)Nc2ccc(N3CCCCC3)cc2)c1,3.5µM*,x,4µM*,u,2.7µM*,x
O=C1NC(c2ccccc2)=N/C1=C/c1ccco1,3.5µM*,u,3.2µM*,u,2.1µM*,13µM*
COc1cc(OC)cc(-c2nnc(SCc3c(F)cccc3Cl)o2)c1,3.2µM*,0%,3.5µM*,u,u,21%
O=C(NCc1cnn(-c2ccccc2)c1)C1CCC(=O)N(C2CC2)C1 (stereo not drawn),-3%,x,-1%,0%,5%,x
C/C(=N/NC(=O)c1cnccn1)c1cccs1,2µM*,u,u,u,15µM*,8.9µM*
CSc1nsc2nc(=O)c(/C=C3\C(C)=Nc4ccc(C)cc43)c(N)n12,-12%,4%,-10%,-23%,13µM*,-47%
Cc1ccsc1C(=O)NCc1ccc(F)cc1,1%,x,-1%,2%,1%,x
CCC1(c2ccccc2)NC(=O)N(CC(=O)Nc2ccc(OC)nc2)C1=O (stereo not drawn),2%,x,2%,-1%,-3%,x
O=c1cnnc(SCc2ccc([N+](=O)[O-])cc2)[nH]1,2%,5%,-1%,3%,u,-37%
CC(=O)Nc1ccccc1OCc1nnc(-c2ccccc2Cl)o1,9%,x,18%,0%,u,x
CSc1ncc(-c2ccc(Cl)cc2)[nH]1,3.2µM*,x,3.2µM*,u,9.5µM*,x
O=C(NCc1ccccc1Cl)c1ccc2c(c1)NC(=O)C(CS(=O)(=O)Cc1ccc(Cl)cc1)N2 (stereo not drawn),x,x,x,x,-1%,x
O=C(CCNC(=O)C1CCN(S(=O)(=O)c2ccc(F)cc2)CC1)NCc1ccncc1,1%,x,0%,1%,-1%,x
Cc1cc2ncc(-c3ncc(C(F)(F)F)cc3Cl)cn2n1,0.71µM*,-14%,0.4µM*,u,1.3µM*,1.3µM*
CN1c2ccccc2C(C)(C)C12CC(c1ccc(S(=O)(=O)N3CCCCC3)cc1)=NO2 (stereo not drawn),-5%,2%,8%,-5%,-1%,1.1µM*
COC(=O)C(Cc1ccccc1)NC(=S)NC(=O)c1ccccc1 (stereo not drawn),-5%,5%,-3%,7%,-2%,0%
O=C(Nc1cnc2ccccc2c1)N1CCCCC1,1.3µM*,-6%,1.3µM*,u,9.5µM*,14µM*
Cn1ccnc1SCC(=O)Nc1ccc(Oc2ccccc2)cc1,u,-12%,11%,u,13µM*,-7%
CN(C)S(=O)(=O)c1cccc(NC(=O)CN2C(=O)NC(Cc3c[nH]c4ccccc34)C2=O)c1 (stereo not drawn),-4%,1%,0%,-2%,1%,x
COC(=O)N[C@@H](c1cccc(C)c1)[C@@H](C)[N+](=O)[O-],x,0%,x,x,x,1%
CCCNC(=O)c1cc(-c2ccc(Br)cc2)on1,2.2µM*,-4%,2.2µM*,u,u,u
COC(=O)c1ccccc1NC(=O)C1=C(C)C(=O)OC12CCC(C)CC2 (stereo not drawn),x,x,x,x,-8%,-8%
COc1ccc(NC(=S)NC(=O)c2ccccc2)cn1,u,x,1.8µM*,u,13µM*,x
O=C(c1cn(-c2ccccc2)nc1-c1ccccc1)N1CCN(c2ccccn2)CC1,-1%,-4%,-5%,-9%,11µM*,7%
